Results published in PubChem BioAssay (Tox21).
Several values for one entry are separate records, joined by “and”; a condition that tells them apart may be missing. Equal entries are not always repeated. Inconclusive results are not listed. Entries that show only a call come without a potency. A number with no mark means an inactive call. Activity calls are given as the source filed them. The call rests on the fitted dose curve; in most records, active means well fitted curve in the direction sought with a large enough effect in the repeat runs; inconclusive means weak or mixed curves; inactive means no such curve, though single readings can be large; an effect the other way counts as inactive or inconclusive.

What was measured:
[1] = target: Nuclear receptor subfamily 1 group I member 2 (Rattus norvegicus) (UniProt Q9R1A7); experiment: Rat pregnane X receptor (rPXR) activation by small molecules, qHTS assay (AID 1346983); settings: rPXR luciferase reporter cells, One-Glo luminescence, 24 h; max activation: active compounds read high; further: nearly all actives have a fitted effect of over 20% in size; further: potency means the concentration at half of the fitted maximal effect
Summary of the method: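 Cell-based rPXR luciferase reporter assay, 2,000 cells per well, rested 5hr at 37 C before compound addition in DMSO, then 24 hr at 37 C. One-Glo reagent was added and luminescence read after 30 min at room temperature.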

[2] = target: Nuclear receptor subfamily 1 group I member 2 (Homo sapiens) (UniProt O75469); experiment: CYP3A4 induction through human pregnane X receptor (PXR) by small molecules, qHTS assay (AID 1346984); further: nearly all actives have a fitted effect of over 40% in size
Summary of the method: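 Human PXR activation is tracked via CYP3A4 promoter-luciferase in DPX-2 (HepG2) cells. Compounds treat cells for 24hr at 37C, and luminescence is read after One-Glo.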

[3] = target: Nuclear receptor subfamily 1 group I member 2 (Homo sapiens) (UniProt O75469); experiment: Human pregnane X receptor (PXR) activation by small molecules, qHTS assay (AID 1346985); further: nearly all actives have a fitted effect of over 40% in size
Summary of the method: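 DPX-2 cells (HepG2 co-transfected with a PXR response element and a CYP3A4-promoter luciferase construct) were seeded at 2,000 per well, rested 5 hr at 37C, then exposed to DMSO-dissolved compounds for 24 hr. Activation was read as luciferase luminescence.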

Nuclear receptor subfamily 1 group I member 2 (Rattus norvegicus), sequence (Q9R1A7 whole entry, looked up): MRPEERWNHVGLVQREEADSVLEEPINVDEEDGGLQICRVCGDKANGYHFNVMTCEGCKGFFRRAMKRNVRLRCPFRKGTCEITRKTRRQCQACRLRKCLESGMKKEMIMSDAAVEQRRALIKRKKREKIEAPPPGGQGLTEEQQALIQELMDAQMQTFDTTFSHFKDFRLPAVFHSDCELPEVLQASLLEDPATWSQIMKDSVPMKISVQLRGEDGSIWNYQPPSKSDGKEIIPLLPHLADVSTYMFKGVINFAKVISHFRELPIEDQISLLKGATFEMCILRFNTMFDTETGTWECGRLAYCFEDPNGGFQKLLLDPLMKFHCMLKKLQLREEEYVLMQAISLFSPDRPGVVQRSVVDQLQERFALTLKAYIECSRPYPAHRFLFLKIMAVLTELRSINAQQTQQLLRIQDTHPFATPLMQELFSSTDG

Row | SMILES | max activation [1] | Potency [2] | Potency [3] | Potency [1]
1 | CCC(O)c1ccccc1 (stereo not given) | -2.74% | inactive | – | –
2 | C[C@H](NCCc1ccc(O)cc1)[C@H](O)c1ccc(O)cc1 | -4.49% | inactive | – | –
3 | CC1CCCCN1CCCOC(=O)c1ccccc1 (stereo not given) | -7.12% | inactive | – | –
4 | CC(C)(C)c1ccc2c(S(=O)(=O)O)c(C(C)(C)C)ccc2c1 | -3.68% | – | – | –
5 | COc1cc2c(cc1OC)[C@@H](Cc1cc(OC)c(OC)c(OC)c1)[N+](C)(CCCOC(=O)CC/C=C/CCC(=O)OCCC[N+]1(C)CCc3cc(OC)c(OC)cc3[C@H]1Cc1cc(OC)c(OC)c(OC)c1)CC2 (stereo not given in full) | -6.15% | inactive | – | –
6 | CN[C@H](CC(C)C)C(=O)N[C@H]1C(=O)N[C@@H](CC(N)=O)C(=O)N[C@H]2C(=O)N[C@H]3C(=O)N[C@H](C(=O)N[C@@H](C(=O)O)c4cc(O)cc(O)c4-c4cc3ccc4O)[C@H](O)c3ccc(c(Cl)c3)Oc3cc2cc(c3O[C@@H]2O[C@H](CO)[C@@H](O)[C@H](O)[C@H]2O[C@H]2C[C@](C)(N)C(O)[C@H](C)O2)Oc2ccc(cc2Cl)[C@H]1O (stereo not given in full) | -3.51% | inactive | – | –
7 | CCc1ncnc2cc(OC)c(OC)cc12 | -3.13% | inactive | – | –
8 | CN1[C@@H](CC(=O)c2ccccc2)CCC[C@H]1C[C@H](O)c1ccccc1 | 4.75% | inactive | – | –
9 | CCOc1cc(CC(=O)N[C@@H](CC(C)C)c2ccccc2N2CCCCC2)ccc1C(=O)O | -4.89% | inactive | – | –
10 | C=CC1=C(C(=O)O)N2C(=O)[C@@H](NC(=O)/C(=N/OCC(=O)O)c3csc(N)n3)[C@H]2SC1 (stereo in doubt) | -1.86% | inactive | – | –
11 | CC1(C)S[C@@H]2[C@H](N3C(=O)C(c4ccccc4)NC3(C)C)C(=O)N2[C@H]1C(=O)O (stereo not given in full) | -2.27% | inactive | – | –
12 | CCCCCCCCCCCCCCCCCC(=O)O | -4.34% | – | – | –
13 | CC1=C(/C=C/C(C)=C/C=C/C(C)=C/C=C/C=C(C)/C=C/C=C(C)/C=C/C2=C(C)CCCC2(C)C)C(C)(C)CCC1 | -2.1% | inactive | inactive | –
14 | C[C@H](O)CN(C)C | -2.23% | inactive | inactive | –
15 | CC(=O)OCC(=O)[C@@]1(O)CC[C@H]2[C@@H]3C[C@H](C)C4=CC(=O)C=C[C@]4(C)[C@H]3[C@@H](O)C[C@@]21C | – | inactive | inactive | 7.94 µM (active)
16 | Cc1ncc(C[n+]2csc(CCOP(=O)(O)O)c2C)c(N)n1 | -1.3% | inactive | inactive | –
17 | C/C(=C\C(=O)OCCCCCCCCC(=O)O)C[C@@H]1OC[C@H](C[C@@H]2O[C@H]2[C@@H](C)[C@H](C)O)[C@@H](O)[C@H]1O | -5.5% | inactive | inactive | –

Row | SMILES | max activation [1] | Potency [2] | Potency [3] | Potency [1]
18 | Cc1cc(-c2ccc(N=Nc3ccc4c(S(=O)(=O)O)cc(S(=O)(=O)O)c(N)c4c3O)c(C)c2)ccc1N=Nc1ccc2c(S(=O)(=O)O)cc(S(=O)(=O)O)c(N)c2c1O | -5.28% | inactive | inactive | –
19 | CC1(C)CCC(NC(=O)[C@@H](N)CCC(=O)O)CC1 | -2.85% | inactive | inactive | –
20 | NC(=O)[C@@H]1CCCN1C(=O)[C@H](Cc1cnc[nH]1)NC(=O)[C@@H]1CCC(=O)N1 | -0.96% | inactive | inactive | –
21 | CC(=O)NC[C@H]1CN(c2ccc(N3CCOCC3)c(F)c2)C(=O)O1 | -2.66% | inactive | inactive | –
22 | C=C(Nc1ccc(OCC)cc1)Nc1ccc(OCC)cc1 | -1.1% and 0.608% | inactive | inactive | –
23 | O=S(=O)(O)CC(S)CS (stereo not given) | -6.49% | inactive | inactive | –
24 | Cc1c(O)c(=O)ccn1C | -3.64% | inactive | inactive | –
25 | CC/C=C\C/C=C\C/C=C\C/C=C\C/C=C\C/C=C\CCC(=O)O | -7.03% | inactive | inactive | –
26 | CCC(NC(C)C)C(O)c1ccc(O)c(O)c1 (stereo not given) | -0.219% | inactive | inactive | –
27 | O=C(CCCN1CCN2CCCC2C1)c1ccc(F)cc1 (stereo not given) | 1.23% | inactive | inactive | –
28 | OCC1(CO)COC(C(Cl)(Cl)Cl)OC1 | -2.81% | inactive | inactive | –
29 | O=C(O)c1cc(=O)c2c3nc4ccccc4oc-3cc(=O)c2[nH]1 | -7.15% | inactive | inactive | –
30 | CS(=O)(=O)c1ccc([C@@H](O)[C@@H](COC(=O)CN)NC(=O)C(Cl)Cl)cc1 | -5.77% | inactive | inactive | –
31 | CCCC(CCC)C(=O)OC1C[C@H]2CC[C@@H](C1)[N+]2(C)C (stereo not given in full) | -0.777% | inactive | inactive | –
32 | Oc1ccc(Cl)c2c1CCC2 | 0.0185% | inactive | inactive | –
33 | Cc1cccc(C)c1NC(=O)C1CCCCN1C (stereo not given) | -1.93% | inactive | inactive | –
